Data on 64 compounds can be found in ChEMBL document CHEMBL4513216, “Probing the Open Global Health Chemical Diversity Library for Multistage-Active Starting Points for Next-Generation Antimalarials” (ACS Infect Dis, 2020).

Among all 68,000 compounds or so, about 2,700 (4%) showed an effect of 50% or more. Only a selection was taken, and strong results are over-represented in it overall.

In the test the test system is Plasmodium berghei. The test is described as follows: Screen against P. berghei liver stage (PbLuc), transformed with Luciferase, at 2uM. As to conditions: tested at 2 uM. Type of test: functional, HepG2.
In the case of `OCCn1nccc1C1CCN(CCOc2ccccc2)CC1`, the INHIBITION is 39.72%.
For the compound `COC[C@]1(O)CCN(Cc2cnc(N(C)C)nc2)CC1(C)C`, the INHIBITION is 10.24%.
To `Cc1cccc(CN2C(=O)CCC23CCN(C(=O)c2ccco2)CC3)c1` belongs 70.48%; to `Cc1nonc1C1CCCN1C(=O)c1cn2ccsc2n1` (centres undefined), -120.95%; to `Cc1cc(-c2cnc(N3CCC(C(N)=O)CC3)nc2C(C)C)on1`, -12.93%.
The same measure for `Cc1cc(C)c(CNC(=O)NC(C)c2ccc3c(c2)CCC3)c(=O)[nH]1` (centres undefined): 50.05%; for `Cc1ccc2c(c1)C(NCc1ncnn1C)CC2` (centres undefined): 38.67%.
The same measure for `CC(C)c1nc2c(n1C)CCN(CC(=O)Nc1ccnn1C(C)C)C2`: -42.83%; for `CCOCc1ccccc1NC(=O)NCC(c1cnn(C)c1)N(C)C` (centres undefined): 18.54%; for `CC(=O)N(Cc1noc(C2CC2)n1)C1CCN(Cc2ccccn2)C1` (centres undefined): -1.02%.
`CCS(=O)(=O)N1CCC2(CC1)CN(c1cncnc1)C(=O)CO2`: the INHIBITION is on record as -28.81%.
For the compound `O=C(NCCn1cccc1)C1CCN(C2CCCCC2)CC1`, the INHIBITION is recorded as 10.72%.
To `O=C(NCC(O)c1ccc(F)c(F)c1)c1cccnc1O` (centres undefined) belongs -38.85%.
The same measure for `O=C(CC1CCN(c2cccnn2)CC1)NCCO`: 68.96%; for `COc1cccc2c1OCC(NC(=O)NCCc1ccccn1)C2` (centres undefined): 40.59%; for `COc1ccc2c(c1)C1(CCN(Cc3nccs3)CC1)N(C)CC2`: 13.75%.
With `Cc1ccc(CNCc2nnc3n2CCCC3C(F)(F)F)s1` (centres undefined), the INHIBITION is listed as -73.29%.
With `CCc1nc(C)c(CN2CCN(c3ncnc4c(C)csc34)CC2)[nH]1`, the INHIBITION is given as -3.25%.
On to `Cc1ccc(C(=O)NCC(O)c2ccc(Cl)s2)c(=O)[nH]1` (centres undefined), for which the INHIBITION was 10.05%.
As to `CC(=O)NCCC1CCCCN1S(=O)(=O)c1cccc(C#N)c1` (centres undefined), the INHIBITION was -7.53%.
To `CCOc1cc(CN(C)CCC(=O)OC)ccc1OC(F)F` belongs 14.96%; to `Cc1nc(CN2C(=O)CC[C@@H]3[C@H]2CCN3C(=O)c2ccccn2)cs1`, 3.46%; to `Cc1c(NC(=O)NC2CCCC2)cccc1C(=O)N1CCSCC1`, -12.09%.
To `Cc1nc(C2CCCN2CCCc2nc3ccccc3o2)no1` (centres undefined) belongs 17.19%; to `Cc1cccc(CN2CC3(CCN(Cc4ccoc4)CC3)OCC2=O)n1`, 11.99%; to `CCn1cc(Cl)c(C(=O)Nc2ccc3c(c2)C(C)(C)C(=O)N3C)n1`, 14.61%.
To `CCn1ncc(NC(=O)c2cc(C3CC3)nc3c2c(C)nn3C)c1C` belongs 52.52%; to `Cc1cnn(CC2CCCCN2CCCS(N)(=O)=O)c1` (centres undefined), 8.1%; to `Cc1cc(C)cc(CNCCS(=O)(=O)N2CCOCC2)c1`, -6.33%.
With `CCC(=O)Nc1cccc(OCC(=O)N(C)Cc2nc(C)c[nH]2)c1`, the INHIBITION is listed as 53.13%.
On to `CCC[C@@H]1CN(Cc2cnc(-c3cccs3)nc2)C[C@H]1C(=O)O`, for which the INHIBITION is -9.03%.
The same measure for `Cc1cncc(C2CCCN(Cc3ccncc3)C2)n1` (centres undefined): -33.09%; for `CCc1ncc2c(n1)CN(Cc1nnc(C)o1)CC2`: 59.18%.
Consider `CC(Cn1cncc1-c1cnn(Cc2ccccc2)c1)N1CCCCC1` (centres undefined), for which the INHIBITION is -22.72%.
The same measure for `Cn1cc(CN(C(=O)c2ccc(O)c(Cl)c2)C2CC2)cn1`: -33.15%; for `COCCN(Cc1cnn(C)c1)Cc1ccc(C)o1`: 12.58%; for `COc1ccc(CN2CCc3sccc3C2C)cc1CN1CCOCC1` (centres undefined): 56.39%.
To `CCOCC(O)CN1CCN(C(=O)c2cc(F)cc(F)c2)CC1` (centres undefined) belongs -41.07%; to `CCCS(=O)(=O)N1CCC(Nc2c(F)cc(C#N)cc2F)CC1`, 10.85%; to `Cc1cc(C)n(CC2CCCCN2CC(=O)NC2CCOCC2)n1` (centres undefined), 27.5%.
With `CC(O)CCn1ccc2[nH]c(=O)c(C#N)cc2c1=O` (centres undefined), the INHIBITION is given as 44.41%.
With `Cc1ccc(-c2nnc(CNCCn3cccn3)o2)cc1`, the INHIBITION is recorded as -9.22%.
On to `O=C(Nc1ccccc1F)N1CCN(Cc2noc(C3CC3)n2)CC1`, for which the INHIBITION was 11.1%.
`Cn1ccnc1CN1CCC2(CC(=O)N(c3ccccn3)C2)C1` (centres undefined): the INHIBITION is 44.46%.
The same measure for `CC(NC1CCCC1)c1ccccc1-n1cccn1` (centres undefined): 21.28%; for `O=C(NC1CCS(=O)(=O)c2ccccc21)c1cccs1` (centres undefined): 79.83%; for `O=C(CCn1ccc2cc(Br)ccc21)NCc1ccc(C(=O)O)cc1`: -4.69%.
The same measure for `Cc1cccc(CN2C[C@@H]3COC[C@H](NS(C)(=O)=O)[C@@H]3C2)n1`: 32.85%.
To `COCc1cncc2c1CCN(Cc1ccccn1)C2` belongs 0.3%; to `CN(Cc1ccncc1)C1COC2(CCN(Cc3cccs3)CC2)C1` (centres undefined), -3.11%.
In the case of `CC(Cc1c(F)cccc1F)NC(=O)CN(CC(N)=O)C(C)C` (centres undefined), the INHIBITION is given as 58.53%.
To `COc1ccc(C2(NCc3c(C)nc4c(C)cccn34)CCCC2)cc1` belongs -43.11%; to `N#Cc1ccc(C(=O)N2CC[C@H]3[C@@H]2CCC(=O)N3c2cccnc2)cc1`, -11.44%.
`Cc1nccc(C(=O)N2CCCN(Cc3cnn(C(C)C)c3)CC2)n1`: the INHIBITION is on record as 16.6%.
Consider `Cc1ccc(CN2CC3(CCN(C(=O)C4CC4)CC3)CC2C(=O)O)o1` (centres undefined), for which the INHIBITION is recorded as 15.46%.
The same measure for `CN(Cc1ccco1)Cc1cncc2c1CCN(S(C)(=O)=O)C2`: 51.94%.
For `Cc1nnc(N2CCC(CN(C)C(C)C)CC2)c(C#N)c1C`, the INHIBITION is given as 2.1%.
For `Nc1cc(N2CCCC(COc3ccc(F)cc3)C2)ncn1` (centres undefined), the INHIBITION is recorded as 42.11%.
The same measure for `Cc1cc(CNCC2Cn3nnc(C)c3CO2)oc1C` (centres undefined): 26.42%; for `O=C(c1cccnc1)N1CCC2(CC1)CCN(c1ccsc1)C2=O`: -8.05%; for `Cc1cc(NC(=O)C(C)C)n(-c2nc(C)c(C)c(=O)[nH]2)n1`: 27.11%.
In the case of `CN(CC(N)=O)S(=O)(=O)c1ccc(F)cc1F`, the INHIBITION worked out at 0.44%.
The same measure for `Cc1ocnc1C(=O)N(C)[C@@H]1CC[C@@H](Oc2ccccc2)[C@@H]1O`: 67.27%; for `CN1CC2(CCN(C(=O)c3ccc4c(=O)n(C)cnc4c3)CC2)CC1=O`: -7.68%.
